# What was measured:
# Test in all cases: DAPPL (digital affinity profiling via proximity ligation, sequencing); 10 mM Tris-HCl pH 7.5, 50 mM NaCl, 1 mM DTT, 4% glycerol, room temperature, 30 min; GST-TFs on glutathione beads, 16-mer random dsDNA library, 0.1% formaldehyde crosslink after washing; high values mean tight binding
# [1] = target: T1, FEV (Homo sapiens, UniProt Q99581 1-238); settings: protein: recombinant; tags: N-terminal GST; dsDNA, one strand shown
# T1 sequence: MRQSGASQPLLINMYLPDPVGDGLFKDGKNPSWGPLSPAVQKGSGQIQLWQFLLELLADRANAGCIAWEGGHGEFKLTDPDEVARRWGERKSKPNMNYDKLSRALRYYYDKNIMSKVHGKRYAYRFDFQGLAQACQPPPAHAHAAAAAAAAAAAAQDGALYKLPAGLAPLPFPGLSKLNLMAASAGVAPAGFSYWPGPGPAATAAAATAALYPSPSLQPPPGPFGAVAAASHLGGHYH
# Summary of the method: (§1)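 Binding signal is each hexamer's read frequency for a factor divided by its frequency in the tag-only sample. The factors were GST-fused human transcription factors from yeast, captured on glutathione beads, DNA-barcoded and pooled with that sample. Pools were incubated with 200 nmole of a random double-stranded 16-mer DNA library in Tris/NaCl/DTT/glycerol buffer at room temperature for 30 min, then washed, crosslinked with 0.1% formaldehyde, proximity-ligated with BsaI/T4 ligase (1 h, 37 °C), PCR-amplified and sequenced on an Illumina NextSeq500.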
# [2] = target: ETV5 (Homo sapiens, UniProt P41161 1-510); settings: protein: recombinant; tags: N-terminal GST; dsDNA, one strand shown
# Summary of the method: as §1
# [3] = target: HSF1 (Homo sapiens, UniProt Q00613 1-529); settings: protein: recombinant; tags: N-terminal GST; chain copies: 3; dsDNA, one strand shown
# Summary of the method: as §1
# [4] = target: T2, SPIC (Homo sapiens, UniProt Q8N5J4 1-248); settings: protein: recombinant; tags: N-terminal GST; dsDNA, one strand shown
# T2 sequence: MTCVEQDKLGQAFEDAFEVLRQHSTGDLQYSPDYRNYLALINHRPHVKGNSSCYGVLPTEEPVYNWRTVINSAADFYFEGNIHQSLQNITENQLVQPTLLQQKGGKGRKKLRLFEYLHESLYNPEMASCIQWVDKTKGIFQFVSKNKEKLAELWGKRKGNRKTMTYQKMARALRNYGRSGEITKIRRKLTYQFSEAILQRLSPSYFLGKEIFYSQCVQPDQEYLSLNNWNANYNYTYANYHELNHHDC
# Summary of the method: as §1
# [5] = target: ELF4 (Homo sapiens, UniProt Q99607 1-663); settings: protein: recombinant; tags: N-terminal GST; dsDNA, one strand shown
# Summary of the method: as §1
# [6] = target: T3, ELK4 (Homo sapiens, UniProt P28324-2 1-405); settings: protein: recombinant; tags: N-terminal GST; dsDNA, one strand shown
# T3 sequence: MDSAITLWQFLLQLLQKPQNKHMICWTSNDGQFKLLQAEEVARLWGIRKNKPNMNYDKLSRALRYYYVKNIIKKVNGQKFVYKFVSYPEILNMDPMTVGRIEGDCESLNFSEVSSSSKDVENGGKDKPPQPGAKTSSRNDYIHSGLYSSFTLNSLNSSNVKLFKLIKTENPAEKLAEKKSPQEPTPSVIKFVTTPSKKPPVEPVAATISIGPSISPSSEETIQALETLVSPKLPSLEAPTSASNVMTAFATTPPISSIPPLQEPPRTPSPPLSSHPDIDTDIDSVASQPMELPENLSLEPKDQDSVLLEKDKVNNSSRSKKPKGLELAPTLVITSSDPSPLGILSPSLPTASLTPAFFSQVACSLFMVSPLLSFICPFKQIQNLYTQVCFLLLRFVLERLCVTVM
# Summary of the method: as §1
# [7] = target: T4, ETV2 (Homo sapiens, UniProt O00321 1-342); settings: protein: recombinant; tags: N-terminal GST; dsDNA, one strand shown
# T4 sequence: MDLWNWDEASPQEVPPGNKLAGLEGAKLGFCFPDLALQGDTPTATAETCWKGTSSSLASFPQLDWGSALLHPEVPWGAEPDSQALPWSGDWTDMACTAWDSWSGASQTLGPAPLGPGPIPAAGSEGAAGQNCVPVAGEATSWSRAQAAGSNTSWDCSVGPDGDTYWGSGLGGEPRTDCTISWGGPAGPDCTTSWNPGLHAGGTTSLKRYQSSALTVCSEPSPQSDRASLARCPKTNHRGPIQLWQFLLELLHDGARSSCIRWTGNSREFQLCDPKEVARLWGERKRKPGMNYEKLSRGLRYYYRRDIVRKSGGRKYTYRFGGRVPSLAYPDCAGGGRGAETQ
# Summary of the method: as §1
# [8] = target: T5, ELF3 (Homo sapiens, UniProt P78545 1-371); settings: protein: recombinant; tags: N-terminal GST; dsDNA, one strand shown
# T5 sequence: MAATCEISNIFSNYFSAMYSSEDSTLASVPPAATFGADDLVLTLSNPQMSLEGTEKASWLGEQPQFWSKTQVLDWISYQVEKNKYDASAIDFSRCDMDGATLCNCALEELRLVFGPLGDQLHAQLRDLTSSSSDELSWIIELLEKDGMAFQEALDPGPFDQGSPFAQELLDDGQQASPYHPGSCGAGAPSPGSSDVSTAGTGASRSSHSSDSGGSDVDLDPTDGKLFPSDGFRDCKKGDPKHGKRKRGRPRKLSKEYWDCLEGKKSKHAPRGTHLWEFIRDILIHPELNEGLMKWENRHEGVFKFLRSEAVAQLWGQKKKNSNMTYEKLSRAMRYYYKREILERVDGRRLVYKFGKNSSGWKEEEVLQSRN
# Summary of the method: as §1
# [9] = target: CRX (Homo sapiens, UniProt O43186 1-299); settings: protein: recombinant; tags: N-terminal GST; dsDNA, one strand shown
# Summary of the method: as §1
# [10] = target: ETV1 (Homo sapiens, UniProt P50549 1-477); settings: protein: recombinant; tags: N-terminal GST; dsDNA, one strand shown
# Summary of the method: as §1
# [11] = target: T6, ERF (Homo sapiens, UniProt P50548 1-548); settings: protein: recombinant; tags: N-terminal GST; dsDNA, one strand shown
# T6 sequence: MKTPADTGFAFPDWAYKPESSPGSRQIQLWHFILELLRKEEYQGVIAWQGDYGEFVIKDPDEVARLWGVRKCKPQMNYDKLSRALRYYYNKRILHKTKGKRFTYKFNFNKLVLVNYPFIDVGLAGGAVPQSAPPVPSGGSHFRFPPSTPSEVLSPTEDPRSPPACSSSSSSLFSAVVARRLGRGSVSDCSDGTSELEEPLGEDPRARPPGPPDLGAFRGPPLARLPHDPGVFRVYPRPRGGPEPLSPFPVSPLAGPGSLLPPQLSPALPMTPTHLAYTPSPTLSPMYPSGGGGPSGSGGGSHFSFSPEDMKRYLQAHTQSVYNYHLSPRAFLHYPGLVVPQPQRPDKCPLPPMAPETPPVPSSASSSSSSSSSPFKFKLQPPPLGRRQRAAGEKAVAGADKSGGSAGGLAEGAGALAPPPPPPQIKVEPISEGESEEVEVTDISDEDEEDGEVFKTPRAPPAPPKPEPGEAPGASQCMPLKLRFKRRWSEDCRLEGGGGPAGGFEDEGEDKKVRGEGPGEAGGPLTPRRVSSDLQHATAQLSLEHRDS
# Summary of the method: as §1
# [12] = target: T7, ETV3L (Homo sapiens, UniProt Q6ZN32 1-361); settings: protein: recombinant; tags: N-terminal GST; dsDNA, one strand shown
# T7 sequence: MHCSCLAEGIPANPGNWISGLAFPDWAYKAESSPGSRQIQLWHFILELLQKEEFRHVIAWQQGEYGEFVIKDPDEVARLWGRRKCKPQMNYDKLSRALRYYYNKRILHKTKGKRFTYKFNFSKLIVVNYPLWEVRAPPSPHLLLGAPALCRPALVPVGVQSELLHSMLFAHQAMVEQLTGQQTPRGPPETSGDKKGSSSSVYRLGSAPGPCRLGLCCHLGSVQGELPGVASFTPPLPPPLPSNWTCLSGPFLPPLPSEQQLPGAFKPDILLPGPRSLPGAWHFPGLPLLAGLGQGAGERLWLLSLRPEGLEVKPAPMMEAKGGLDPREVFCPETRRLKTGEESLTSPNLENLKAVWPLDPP
# Summary of the method: as §1
# [13] = target: T8, ETS2 (Homo sapiens, UniProt P15036 1-469); settings: protein: recombinant; tags: N-terminal GST; dsDNA, one strand shown
# T8 sequence: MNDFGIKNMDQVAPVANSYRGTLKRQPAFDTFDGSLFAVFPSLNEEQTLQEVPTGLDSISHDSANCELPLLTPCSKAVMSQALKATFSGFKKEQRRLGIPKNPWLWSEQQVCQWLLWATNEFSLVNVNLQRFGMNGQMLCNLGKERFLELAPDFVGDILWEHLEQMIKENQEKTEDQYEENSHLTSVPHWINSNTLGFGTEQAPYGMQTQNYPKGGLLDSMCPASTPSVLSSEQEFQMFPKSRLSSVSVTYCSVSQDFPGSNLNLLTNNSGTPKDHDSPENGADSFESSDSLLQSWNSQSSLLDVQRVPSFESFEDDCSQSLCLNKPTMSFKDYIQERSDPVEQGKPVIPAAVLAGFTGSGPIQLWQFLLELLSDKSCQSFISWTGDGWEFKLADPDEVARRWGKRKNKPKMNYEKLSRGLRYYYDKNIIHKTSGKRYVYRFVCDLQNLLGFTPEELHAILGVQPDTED
# Summary of the method: as §1
# [14] = target: T9, SPDEF (Homo sapiens, UniProt O95238 1-335); settings: protein: recombinant; tags: N-terminal GST; dsDNA, one strand shown
# T9 sequence: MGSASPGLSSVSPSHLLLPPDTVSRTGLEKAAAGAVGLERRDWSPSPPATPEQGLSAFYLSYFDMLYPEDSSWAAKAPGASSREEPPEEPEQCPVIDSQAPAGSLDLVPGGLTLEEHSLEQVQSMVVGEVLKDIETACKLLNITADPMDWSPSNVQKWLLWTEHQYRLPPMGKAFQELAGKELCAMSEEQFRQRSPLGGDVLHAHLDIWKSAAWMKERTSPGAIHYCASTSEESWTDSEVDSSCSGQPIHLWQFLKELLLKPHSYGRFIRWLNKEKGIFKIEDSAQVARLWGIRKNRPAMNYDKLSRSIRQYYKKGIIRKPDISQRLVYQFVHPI
# Summary of the method: as §1
# [15] = target: T10, ETV7 (Homo sapiens, UniProt Q9Y603 1-341); settings: protein: recombinant; tags: N-terminal GST; dsDNA, one strand shown
# T10 sequence: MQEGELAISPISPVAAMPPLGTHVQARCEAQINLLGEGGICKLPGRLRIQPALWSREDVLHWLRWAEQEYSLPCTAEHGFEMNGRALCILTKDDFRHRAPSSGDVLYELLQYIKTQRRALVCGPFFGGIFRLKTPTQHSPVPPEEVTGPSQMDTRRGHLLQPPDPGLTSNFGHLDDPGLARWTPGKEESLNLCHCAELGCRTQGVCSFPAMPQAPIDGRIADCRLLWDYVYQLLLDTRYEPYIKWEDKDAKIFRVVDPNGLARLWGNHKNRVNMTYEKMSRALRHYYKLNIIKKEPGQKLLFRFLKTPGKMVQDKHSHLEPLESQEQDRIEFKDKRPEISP
# Summary of the method: as §1
# [16] = target: T11, ELF5 (Homo sapiens, UniProt Q9UKW6-2 1-255); settings: protein: recombinant; tags: N-terminal GST; dsDNA, one strand shown
# T11 sequence: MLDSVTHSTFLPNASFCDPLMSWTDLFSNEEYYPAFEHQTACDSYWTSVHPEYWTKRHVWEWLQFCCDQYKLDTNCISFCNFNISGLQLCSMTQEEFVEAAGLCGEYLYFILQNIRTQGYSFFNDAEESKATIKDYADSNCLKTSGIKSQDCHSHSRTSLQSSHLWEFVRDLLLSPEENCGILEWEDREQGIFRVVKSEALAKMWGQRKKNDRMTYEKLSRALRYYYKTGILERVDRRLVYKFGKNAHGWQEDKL
# Summary of the method: as §1
# [17] = target: T12, ETV3 (Homo sapiens, UniProt P41162-2 1-143); settings: protein: recombinant; tags: N-terminal GST; dsDNA, one strand shown
# T12 sequence: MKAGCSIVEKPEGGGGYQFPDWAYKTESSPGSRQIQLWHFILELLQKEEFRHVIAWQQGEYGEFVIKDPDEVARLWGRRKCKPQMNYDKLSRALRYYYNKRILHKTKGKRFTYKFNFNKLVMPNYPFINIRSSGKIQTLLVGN
# Summary of the method: as §1
# [18] = target: ETV6 (Homo sapiens, UniProt P41212 1-452); settings: protein: recombinant; tags: N-terminal GST; dsDNA, one strand shown
# Summary of the method: as §1
# Sequence of HSF1 (Q00613 whole entry): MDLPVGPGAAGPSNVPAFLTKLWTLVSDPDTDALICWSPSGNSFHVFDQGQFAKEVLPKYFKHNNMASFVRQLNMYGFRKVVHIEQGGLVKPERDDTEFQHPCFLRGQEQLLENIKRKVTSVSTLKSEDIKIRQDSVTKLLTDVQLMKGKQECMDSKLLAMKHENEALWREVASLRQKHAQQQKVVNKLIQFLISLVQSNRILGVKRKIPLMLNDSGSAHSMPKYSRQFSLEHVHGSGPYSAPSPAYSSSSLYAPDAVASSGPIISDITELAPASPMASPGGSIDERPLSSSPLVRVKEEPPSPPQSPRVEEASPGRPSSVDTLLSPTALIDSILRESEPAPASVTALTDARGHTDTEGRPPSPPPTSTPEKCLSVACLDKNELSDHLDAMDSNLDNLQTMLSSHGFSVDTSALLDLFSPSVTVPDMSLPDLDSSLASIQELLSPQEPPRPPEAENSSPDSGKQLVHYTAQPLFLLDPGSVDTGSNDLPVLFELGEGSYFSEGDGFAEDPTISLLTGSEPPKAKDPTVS
# Sequence of CRX (O43186 whole entry): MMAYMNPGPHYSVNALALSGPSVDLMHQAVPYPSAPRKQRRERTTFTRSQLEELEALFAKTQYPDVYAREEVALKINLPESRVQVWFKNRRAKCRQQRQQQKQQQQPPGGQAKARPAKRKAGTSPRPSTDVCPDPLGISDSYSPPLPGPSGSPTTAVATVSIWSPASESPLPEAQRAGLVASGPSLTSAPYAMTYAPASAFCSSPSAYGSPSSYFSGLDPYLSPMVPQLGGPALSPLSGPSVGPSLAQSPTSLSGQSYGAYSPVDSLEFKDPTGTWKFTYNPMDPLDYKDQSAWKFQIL
# Sequence of ETV5 (P41161 whole entry): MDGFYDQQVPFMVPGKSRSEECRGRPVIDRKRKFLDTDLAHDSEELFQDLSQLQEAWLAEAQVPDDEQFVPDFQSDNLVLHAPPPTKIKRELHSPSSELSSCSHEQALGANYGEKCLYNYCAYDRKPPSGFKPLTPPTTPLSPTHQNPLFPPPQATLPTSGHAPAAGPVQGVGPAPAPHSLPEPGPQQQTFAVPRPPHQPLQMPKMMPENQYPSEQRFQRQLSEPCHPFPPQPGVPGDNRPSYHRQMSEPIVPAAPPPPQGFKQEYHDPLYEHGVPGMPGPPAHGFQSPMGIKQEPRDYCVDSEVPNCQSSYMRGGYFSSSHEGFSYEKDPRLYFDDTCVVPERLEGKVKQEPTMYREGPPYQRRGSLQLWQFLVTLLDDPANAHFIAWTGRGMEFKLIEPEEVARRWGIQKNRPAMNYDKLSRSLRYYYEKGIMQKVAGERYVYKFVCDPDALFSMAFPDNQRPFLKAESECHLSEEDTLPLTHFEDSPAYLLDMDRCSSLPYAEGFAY
# Sequence of ETV6 (P41212 whole entry): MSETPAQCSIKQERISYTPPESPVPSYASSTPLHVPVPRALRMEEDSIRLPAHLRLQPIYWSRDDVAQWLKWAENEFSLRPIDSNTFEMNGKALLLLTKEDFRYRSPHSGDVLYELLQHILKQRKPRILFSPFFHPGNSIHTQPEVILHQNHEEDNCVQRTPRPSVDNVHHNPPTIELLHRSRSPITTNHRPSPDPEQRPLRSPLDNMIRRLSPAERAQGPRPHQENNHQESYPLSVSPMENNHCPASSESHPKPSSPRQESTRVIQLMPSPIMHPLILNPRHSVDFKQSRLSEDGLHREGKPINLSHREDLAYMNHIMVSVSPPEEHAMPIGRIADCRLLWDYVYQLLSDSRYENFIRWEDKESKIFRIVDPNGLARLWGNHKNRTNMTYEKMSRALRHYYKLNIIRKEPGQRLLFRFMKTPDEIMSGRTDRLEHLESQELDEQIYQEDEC
# Sequence of ETV1 (P50549 whole entry): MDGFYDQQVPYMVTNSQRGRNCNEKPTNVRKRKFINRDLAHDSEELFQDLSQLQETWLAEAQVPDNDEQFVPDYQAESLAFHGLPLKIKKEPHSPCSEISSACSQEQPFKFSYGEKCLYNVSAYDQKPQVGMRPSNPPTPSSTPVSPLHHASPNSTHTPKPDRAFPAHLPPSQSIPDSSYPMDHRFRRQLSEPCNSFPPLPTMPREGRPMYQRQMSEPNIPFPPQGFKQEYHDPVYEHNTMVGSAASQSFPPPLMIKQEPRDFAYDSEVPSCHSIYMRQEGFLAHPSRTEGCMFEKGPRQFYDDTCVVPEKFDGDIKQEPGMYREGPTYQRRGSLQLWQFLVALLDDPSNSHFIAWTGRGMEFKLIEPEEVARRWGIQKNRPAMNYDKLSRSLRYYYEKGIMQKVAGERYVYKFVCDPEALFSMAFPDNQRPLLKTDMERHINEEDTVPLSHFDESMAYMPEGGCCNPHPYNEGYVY
# Sequence of ELF4 (Q99607 whole entry): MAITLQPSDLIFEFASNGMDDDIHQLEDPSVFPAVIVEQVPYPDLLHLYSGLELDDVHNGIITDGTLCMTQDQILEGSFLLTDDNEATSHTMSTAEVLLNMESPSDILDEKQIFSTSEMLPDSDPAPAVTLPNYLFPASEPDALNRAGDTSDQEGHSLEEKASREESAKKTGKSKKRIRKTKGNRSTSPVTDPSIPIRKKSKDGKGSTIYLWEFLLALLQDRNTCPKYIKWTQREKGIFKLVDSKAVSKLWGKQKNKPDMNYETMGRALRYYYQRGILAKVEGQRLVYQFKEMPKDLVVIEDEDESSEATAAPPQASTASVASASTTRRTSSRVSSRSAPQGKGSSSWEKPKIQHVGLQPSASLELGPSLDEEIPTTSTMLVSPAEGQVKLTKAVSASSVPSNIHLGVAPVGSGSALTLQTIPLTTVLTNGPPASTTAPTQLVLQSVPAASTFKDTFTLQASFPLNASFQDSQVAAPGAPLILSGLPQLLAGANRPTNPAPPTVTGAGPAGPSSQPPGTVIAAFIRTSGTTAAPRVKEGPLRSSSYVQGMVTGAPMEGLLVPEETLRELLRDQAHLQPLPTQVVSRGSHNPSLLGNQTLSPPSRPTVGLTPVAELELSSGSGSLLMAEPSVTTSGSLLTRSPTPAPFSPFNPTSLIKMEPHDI
sequence,measurement,setting,value
ATTATG,binding signal,[1],"1.13 fold enrichment (6-mer frequency, TF over GST control)"
same,binding signal,[2],"1.26 fold enrichment (6-mer frequency, TF over GST control)"
same,binding signal,[3],"1.68 fold enrichment (6-mer frequency, TF over GST control)"
same,binding signal,[4],"1.42 fold enrichment (6-mer frequency, TF over GST control)"
same,binding signal,[5],"1.22 fold enrichment (6-mer frequency, TF over GST control)"
same,binding signal,[6],"1.11 fold enrichment (6-mer frequency, TF over GST control)"
same,binding signal,[7],"1.03 fold enrichment (6-mer frequency, TF over GST control)"
same,binding signal,[8],"1.48 fold enrichment (6-mer frequency, TF over GST control)"
same,binding signal,[9],"2.58 fold enrichment (6-mer frequency, TF over GST control)"
same,binding signal,[10],"1.21 fold enrichment (6-mer frequency, TF over GST control)"
same,binding signal,[11],"1.11 fold enrichment (6-mer frequency, TF over GST control)"
same,binding signal,[12],"1.27 fold enrichment (6-mer frequency, TF over GST control)"
same,binding signal,[13],"1.14 fold enrichment (6-mer frequency, TF over GST control)"
same,binding signal,[14],"1.19 fold enrichment (6-mer frequency, TF over GST control)"
same,binding signal,[15],"1.32 fold enrichment (6-mer frequency, TF over GST control)"
same,binding signal,[16],"1.14 fold enrichment (6-mer frequency, TF over GST control)"
same,binding signal,[17],"1.2 fold enrichment (6-mer frequency, TF over GST control)"
same,binding signal,[18],"1.33 fold enrichment (6-mer frequency, TF over GST control)"

# — PMC7862700, “An all-to-all approach to the identification of sequence-specific readers for epigenetic DNA modifications on cytosine”
